MOR-DOR inv ag = inverse agonists of MOR-DOR heterodimerization, primary screen, cell-based, luminescence | AID 504357, 2011 | cell-based MOR-DOR heterodimer luminescence, inverse agonism | inhibition, % at 9.3 µM | Mu-type opioid receptor (Homo sapiens) + Delta-type opioid receptor (Homo sapiens), … | 0.21% of 340,000 active; in the data active = inhibition above about 22%, passing the limit was not always enough;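 note: 0% = cells with DMSO and 100% = wells without cells with DMSO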
OPRM1-OPRD1 ag = agonists of OPRM1-OPRD1 heterodimerization, primary screen, cell-based, luminescence. cells. activation, % at 9.3 µM. Mu-type opioid receptor (Homo sapiens) + Delta-type opioid receptor (Homo sapiens), …. AID 504326, 2011. 0.3% of 340,000 active; in the data active = activation above about 18%;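 note: 0% = vehicle-treated cells and 100% = reference agonist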
HTR5A ag ctr = HTR5A agonists in luminescence cell assay, primary screen, counter-screen for OPRM1-OPRD1 heterodimer agonist project, full-deck HTS. 0.61% of 340,000 active. cell-based. 5-hydroxytryptamine receptor 5A (Homo sapiens), P47898. activation, % at 9.3 µM. AID 504692, 2011; in the data active = activation mostly above about 9.5%, no sharp cut-off; inactive = mostly below about 7.6%;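 note: 0% = cells with vehicle only and 100% = reference agonist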
HTR5A inv ag = HTR5A inverse agonists in luminescence cell assay, primary screen, counter-screen for OPRM1-OPRD1 heterodimer inverse agonist project, full-deck HTS; HTR5A cell line, inverse agonism; inhibition, % at 9.3 µM; 0.083% of 340,000 active; AID 504634, 2011; in the data active = inhibition mostly above about 23%, no sharp cut-off; inactive = mostly below about 18%;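 note: 0% = cells with DMSO and 100% = no-cell wells with DMSO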
sPLA2-III inh = human group III sPLA2 inhibitors, primary screen, biochemical, QFRET, BODIPY PC-A2 liposome substrate | QFRET BODIPY PC-A2 liposome hydrolysis, fluorescence | inhibition, % at 12.2 µM | AID 743126, 2013 | 0.56% of 370,000 active;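 active = inhibition above mean plus 3 SD of compounds lying within the high and low control bounds, cut at about 19% in these data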;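 note: 0% = median of test compound wells and 100% = no enzyme DMSO wells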
m5-HT2A agonist = mouse Htr2a agonists via beta-arrestin recruitment, primary screen, cell-based, luminescence. 5-hydroxytryptamine receptor 2A (Mus musculus), P35363. CHO-K1 mHTR2A beta-arrestin complementation; percent of 30 µM serotonin response. activation, % at 7.6 µM. 0.66% of 360,000 active;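 active = activation above a run cutoff, the mean activation of all tested compounds plus 3 SD, cut at about 14% in these data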;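 note: 0% = plate median of compound wells and 100% = 30 µM serotonin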
Target sequence (P35363 whole entry, looked up): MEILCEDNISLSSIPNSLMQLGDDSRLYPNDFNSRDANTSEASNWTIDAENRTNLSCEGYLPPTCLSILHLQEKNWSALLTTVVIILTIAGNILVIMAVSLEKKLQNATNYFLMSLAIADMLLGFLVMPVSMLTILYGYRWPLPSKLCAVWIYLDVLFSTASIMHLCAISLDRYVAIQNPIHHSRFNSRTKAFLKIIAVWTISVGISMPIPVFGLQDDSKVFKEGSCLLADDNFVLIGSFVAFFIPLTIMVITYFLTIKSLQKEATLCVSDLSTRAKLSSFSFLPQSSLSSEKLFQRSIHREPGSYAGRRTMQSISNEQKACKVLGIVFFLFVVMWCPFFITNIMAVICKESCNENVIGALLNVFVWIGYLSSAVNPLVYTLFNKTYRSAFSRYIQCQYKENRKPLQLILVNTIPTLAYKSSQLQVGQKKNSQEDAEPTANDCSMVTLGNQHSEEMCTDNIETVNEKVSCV
MOR ag counter = OPRM1 agonists via beta-arrestin recruitment, confirmation, counter-screen for mouse HTR2A agonist project, cell-based, luminescence, single concentration | activation, % at 9.3 µM | shares compounds with m5-HT2A agonist | 5.3% of 2,300 active | U2OS OPRM1 beta-arrestin PathHunter; DMSO 0%, DAMGO 9.3 µM 100%;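 active = mean activation above the mean of DMSO-only wells plus 3 SD, cut at about 0.5% in these data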
HTR2A ag conf = mouse HTR2A agonists, beta-arrestin recruitment, confirmation, cell-based, luminescence, CHO-K1 PathHunter, triplicate | AID 624381, 2012 | shares compounds with m5-HT2A agonist | DMSO 0%, 30 µM serotonin 100% | activation, % at 7.6 µM | 19% of 2,300 active;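 active = mean activation across triplicates above the hit threshold derived in the original primary screen, cut at about 15% in these data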
* hit, by the source's call; . = no result given. An excerpt weighted towards active compounds, which were near 2.2% of everything screened.

SMILES	MOR-DOR inv ag	OPRM1-OPRD1 ag	HTR5A ag ctr	HTR5A inv ag	sPLA2-III inh	m5-HT2A agonist	MOR ag counter	HTR2A ag conf
Cc1ccc(NC(=O)CN(C)S(=O)(=O)c2ccc(Cl)s2)c(O)c1	8	-2	-2	15	-58	18*	-1	-1
CCOC(=O)c1csc(NC(=O)C2CCCN(S(=O)(=O)c3cccs3)C2)n1 (stereo not given)	.	.	.	.	2	.	.	.
c1ccc(COc2ccc(CN3CCN(c4ccccn4)CC3)cc2)cc1	-9	1	-4	8	-7	27*	-1	99*
C[C@H]1COc2cc(Br)ccc2S(=O)(=O)N1Cc1cn(CC2CCCCC2)nn1	.	.	.	.	0	.	.	.
CCN(C[C@H]1[C@@H](c2ccc(C3=CCCC3)cc2)[C@H](CO)N1c1nc(C)c(C)s1)S(=O)(=O)c1ccccc1[N+](=O)[O-]	.	.	.	.	6	.	.	.
COc1ccc(NC(=O)CN(C)CC(=O)NCC(=O)Nc2ccc(F)cc2)cc1	3	0	2	-16	2	16*	-1	-3
O=C(CSc1nc2c(cnn2-c2ccc(F)cc2)c(=O)[nH]1)N1CCCCC1	-2	0	8	-23	0	15*	-1	-3
COc1ccc(-c2cc(C(=O)OCC(=O)c3ccc(C)c([N+](=O)[O-])c3)c3ccccc3n2)cc1	12	-2	-1	-26	12	12	.	.
O=C(Nc1nc2ccccc2s1)c1ccc(N2CCCCC2)c([N+](=O)[O-])c1	1	0	3	2	-4	49*	-1	18*
CCCCNC(=O)C(=O)Nc1cc2c3c(c1)CCC(=O)N3CCC2	7	-1	0	-6	1	15*	-1	-4
CCCCCCCCN1C(=O)[C@@H](CC(=O)NCc2ccc(OC)c(OC)c2)C[C@@]2(C(=O)OC)C1=C[C@H](COCc1ccccc1)O[C@@H]2C	.	.	.	.	-16	.	.	.
Cn1c(-c2ccccc2)c(CCO)c2ccccc21	-15	3	6	9	2	-4	.	.
OCC1(Cc2ccc(Cl)cc2)CCN(CCCc2ccccc2)CC1	.	.	.	.	-17	18*	0	44*
OCC[C@H]1C[C@H](O)[C@@H](O)[C@@]2(Cc3ccccc3CO2)O1	4	-1	7	11	4	17*	0	1
COc1ccc(NS(=O)(=O)c2cccc(C(=O)NCC(c3ccccc3OC)N3CCCC3)c2)cc1 (stereo not given)	3	-1	2	-21	-7	-1	.	.
CCCC[C@H]1C2CC(OC(=O)Nc3ccc(Cl)cc3)C(C2)[C@H]2CCCCN21 (stereo not given in full)	.	.	.	.	4	.	.	.
Cc1ccc(S(=O)(=O)Nc2ccc3c(c2)CC(=O)N([C@H](C)CO)C[C@@H](C)[C@H](CN(C)Cc2ccc(-c4ccccc4)cc2)O3)cc1	-2	0	4	-6	.	19*	-1	18*
CC[C@]1(C(=O)OC)[C@H]2C(=O)N(Cc3ccccc3)C(=O)[C@H]2[C@H]2CN(C)C(=NCc3ccccc3)N21	4	-1	1	-3	.	21*	0	-2
CCC1(CC)C(=O)NC(=S)N=C1N	21	-4	3	-12	12	21*	0	1
O=C(NC(=S)NC1CCCCCCCCCCC1)c1cccnc1	9	-2	4	-9	-2	17*	0	1
COc1ccc(NC(=O)Nc2ccc3c(c2)C(=O)N([C@H](C)CO)C[C@H](C)[C@@H](CN(C)S(=O)(=O)c2ccc(F)cc2)O3)cc1	6	-1	-1	-6	-47	18*	-1	-3
C#CCNC(=O)C[C@@H]1C(=O)N2CCCC3=C2[C@@]1(C(=O)OC)CCCC3	.	.	.	.	4	.	.	.
CC(C)CCNC(=O)Cc1ccc(Nc2nc(=S)[nH]c3ccccc23)cc1	13	-3	0	0	11	-3	.	.
O=C(N=C1N(CC2CC2)CC2(C=C3CCCCC3n3c(=O)n(-c4ccccc4)c(=O)n32)N1C(=O)OCc1ccccc1)c1ccccc1 (stereo not given)	.	.	.	.	-5	.	.	.
CCOC(=O)c1ccc(Oc2nc(OC)nc(N(C)C)n2)cc1	5	-1	1	-1	-6	18*	-1	0
SMILES	MOR-DOR inv ag	OPRM1-OPRD1 ag	HTR5A ag ctr	HTR5A inv ag	sPLA2-III inh	m5-HT2A agonist	MOR ag counter	HTR2A ag conf
O=c1c2ccccc2nc(-c2ccc([N+](=O)[O-])cc2)n1O	3	-1	0	0	-4	16*	0	-2
Cn1c(=NC(=O)c2ccco2)sc2ccccc21	11	-2	-6	14	1	-4	.	.
Cc1ccc(C(=O)N=c2sccn2C)cc1C	11	-2	5	10	-4	18*	-1	-4
CCN(C(=O)[C@@H](C1CC1)[C@@H](O)c1ccc(Cl)cc1)c1ccccc1	.	.	.	.	-5	.	.	.
O=C(O)c1cccc2c1C(=O)c1ccccc1C2=O	3	-1	-1	2	3	-2	.	.
CCCCCCCCN1CN2Cc3ccccc3C2CS1(=O)=O (stereo not given)	.	.	.	.	-3	.	.	.
O=C(Nc1ccccc1Cl)c1ccccc1	8	-2	-3	7	0	-3	.	.
Cc1ccc(SCC(=O)NC(=O)NC(C)C)c(C)c1	2	0	-2	-31	-3	16*	0	5
COC(=O)[C@]12C[C@H](CC(=O)NCc3ccccc3)C(=O)N(Cc3cccc4ccccc34)C1=C[C@H](C(C)(C)C)O[C@@H]2C	.	.	.	.	-10	.	.	.
Cc1nc2c(C)c(C)c(C)c(C)c2nc1C	.	.	.	.	8	5	.	.
O=C(CS(=O)(=O)c1ccccc1)N1CCCCCC1	8	-2	-5	12	-2	21*	0	-1
CCn1c(=O)cc(OCC(=O)Nc2cc(C)ccn2)c2ccccc21	1	0	1	-6	5	-2	.	.
O[C@@H](c1cc(C(F)(F)F)nc2c(C(F)(F)F)cccc12)[C@H]1CCCCN1	-114	21*	15	18	-13	26*	0.9*	14
O=C(COc1ccc(Cl)cc1Cl)N/N=C/c1cccnc1	4	-1	1	-3	1	-4	.	.
